# The whole screen tested about 5,500 compounds, of which about 2,000 (36%) were called active. Another 18% or so got no clear call; they are omitted. Some of the results follow. Values without a mark were called inactive. Rule as the data show it: active = normalized growth mostly below about 0.91 (no sharp cut-off); inconclusive = no clear call, values can overlap the other calls; inactive = mostly above about 0.92.
# Assay: chemical genetic growth profiling, strain panel (AID 1159580);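 also: tested at 20 µM; growth read once vehicle control cultures reached saturation at 30 °C; 1 = growth at the plate median or of vehicle wells; lower values mean less growth of the strain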
# Settings: growth OD
compound,measurement,setting,value
COc1cc(OC)cc(OC)c1,normalized growth,"S. cerevisiae deletion strains, locus YAL013W, strain DEP1, active compounds read low",1.01
same,normalized growth,"S. cerevisiae deletion strains, locus YBR021W, strain FUR4, active compounds read low",1.02
same,normalized growth,"S. cerevisiae deletion strains, locus YBR229C, strain ROT2, active compounds read low",1.01
same,normalized growth,"S. cerevisiae deletion strains, locus YCL029C, strain bik1, active compounds read low",0.743 (active)
same,normalized growth,"S. cerevisiae deletion strains, locus YDL035C, strain GPR1, active compounds read low",1.02
same,normalized growth,"S. cerevisiae deletion strains, locus YDL074C, strain BRE1, active compounds read low",1.01
same,normalized growth,"S. cerevisiae deletion strains, locus YDL101C, strain DUN1, active compounds read low",1
same,normalized growth,"S. cerevisiae deletion strains, locus YDL134C, strain PPH21, active compounds read low",1
same,normalized growth,"S. cerevisiae deletion strains, locus YDL185W, strain tfp1, active compounds read low",0.982
same,normalized growth,"S. cerevisiae deletion strains, locus YDL192W, strain arf1, active compounds read low",0.102 (active)
same,normalized growth,"S. cerevisiae deletion strains, locus YDR101C, strain arx1, active compounds read low",0.529 (active)
same,normalized growth,"S. cerevisiae deletion strains, locus YDR150W, strain NUM1, active compounds read low",1.01
same,normalized growth,"S. cerevisiae deletion strains, locus YDR162C, strain NBP2, active compounds read low",1.02
same,normalized growth,"S. cerevisiae deletion strains, locus YDR318W, strain mcm21, active compounds read low",0.0697 (active)
same,normalized growth,"S. cerevisiae deletion strains, locus YDR388W, active compounds read low",0.0643 (active)
same,normalized growth,"S. cerevisiae deletion strains, locus YDR502C, strain sam2, active compounds read low",0.159 (active)
same,normalized growth,"S. cerevisiae deletion strains, locus YEL061C, strain CIN8, active compounds read low",1
same,normalized growth,"S. cerevisiae deletion strains, locus YER110C, active compounds read low",0.305 (active)
same,normalized growth,"S. cerevisiae deletion strains, locus YER155C, strain BEM2, active compounds read low",1.01
same,normalized growth,"S. cerevisiae deletion strains, locus YER167W, strain BCK2, active compounds read low",1.01
same,normalized growth,"S. cerevisiae deletion strains, locus YGL078C, strain dbp3, active compounds read low",0.299 (active)
same,normalized growth,"S. cerevisiae deletion strains, locus YGL086W, strain mad1, active compounds read low",0.0586 (active)
same,normalized growth,"S. cerevisiae deletion strains, locus YGL248W, strain PDE1, active compounds read low",1.01
same,normalized growth,"S. cerevisiae deletion strains, locus YGR078C, strain PAC10, active compounds read low",1.01
same,normalized growth,"S. cerevisiae deletion strains, locus YGR135W, strain pre9, active compounds read low",0.0735 (active)
same,normalized growth,"S. cerevisiae deletion strains, locus YGR229C, strain SMI1, active compounds read low",1
same,normalized growth,"S. cerevisiae deletion strains, locus YGR252W, strain gcn5, active compounds read low",0.24 (active)
same,normalized growth,"S. cerevisiae deletion strains, locus YHR030C, strain SLT2, active compounds read low",1.01
same,normalized growth,"S. cerevisiae deletion strains, locus YHR079C, strain IRE1 (second series), active compounds read low",0.598 (active)
same,normalized growth,"S. cerevisiae deletion strains, locus YHR094C, strain hxt1, active compounds read low",0.147 (active)
same,normalized growth,"S. cerevisiae deletion strains, locus YHR129C, strain ARP1, active compounds read low",1.01
same,normalized growth,"S. cerevisiae deletion strains, locus YHR200W, strain rpn10, active compounds read low",0.124 (active)
same,normalized growth,"S. cerevisiae deletion strains, locus YIL066C, strain RNR3, active compounds read low",1.01
same,normalized growth,"S. cerevisiae deletion strains, locus YIL073C, strain SPO22, active compounds read low",1
same,normalized growth,"S. cerevisiae deletion strains, locus YIL125W, strain kgd1, active compounds read low",0.263 (active)
same,normalized growth,"S. cerevisiae deletion strains, locus YIR030C, strain dcg1, active compounds read low",0.317 (active)
same,normalized growth,"S. cerevisiae deletion strains, locus YJL095W, strain BCK1, active compounds read low",1.01
same,normalized growth,"S. cerevisiae deletion strains, locus YJL134W, strain LCB3, active compounds read low",1
same,normalized growth,"S. cerevisiae deletion strains, locus YJL168C, strain set2, active compounds read low",0.206 (active)
same,normalized growth,"S. cerevisiae deletion strains, locus YJL187C, strain SWE1 (second series), active compounds read low",1.02
same,normalized growth,"S. cerevisiae deletion strains, locus YJR043C, strain POL32, active compounds read low",0.994
same,normalized growth,"S. cerevisiae deletion strains, locus YJR075W, strain HOC1, active compounds read low",1
same,normalized growth,"S. cerevisiae deletion strains, locus YKL009W, strain mrt4, active compounds read low",0.898
same,normalized growth,"S. cerevisiae deletion strains, locus YKL068W, active compounds read low",1
same,normalized growth,"S. cerevisiae deletion strains, locus YKL085W, strain MDH1 (second series), active compounds read low",0.211 (active)
same,normalized growth,"S. cerevisiae deletion strains, locus YKL085W, strain MDH1, active compounds read low",0.211 (active)
same,normalized growth,"S. cerevisiae deletion strains, locus YKL190W, strain CNB1, active compounds read low",1.01
same,normalized growth,"S. cerevisiae deletion strains, locus YKR001C, strain vps1, active compounds read low",0.127 (active)
same,normalized growth,"S. cerevisiae deletion strains, locus YLR039C, strain RIC1, active compounds read low",1.01
same,normalized growth,"S. cerevisiae deletion strains, locus YLR058C, strain SHM2, active compounds read low",1.01
same,normalized growth,"S. cerevisiae deletion strains, locus YLR102C, strain apc9, active compounds read low",0.106 (active)
same,normalized growth,"S. cerevisiae deletion strains, locus YLR262C, strain YPT6, active compounds read low",1.04
same,normalized growth,"S. cerevisiae deletion strains, locus YLR268W, strain sec22, active compounds read low",0.0897 (active)
same,normalized growth,"S. cerevisiae deletion strains, locus YLR330W, strain CHS5, active compounds read low",1
same,normalized growth,"S. cerevisiae deletion strains, locus YLR342W, strain FKS1 (second series), active compounds read low",0.983
same,normalized growth,"S. cerevisiae deletion strains, locus YLR371W, strain rom2, active compounds read low",0.0926 (active)
same,normalized growth,"S. cerevisiae deletion strains, locus YLR418C, strain cdc73, active compounds read low",0.104 (active)
same,normalized growth,"S. cerevisiae deletion strains, locus YML016C, strain PPZ1, active compounds read low",1
same,normalized growth,"S. cerevisiae deletion strains, locus YML032C, strain rad52, active compounds read low",0.853 (active)
same,normalized growth,"S. cerevisiae deletion strains, locus YML124C, strain tub3, active compounds read low",0.181 (active)
same,normalized growth,"S. cerevisiae deletion strains, locus YMR078C, strain ctf18, active compounds read low",0.231 (active)
same,normalized growth,"S. cerevisiae deletion strains, locus YMR223W, strain ubp8, active compounds read low",0.0875 (active)
same,normalized growth,"S. cerevisiae deletion strains, locus YMR263W, strain SAP30, active compounds read low",1.02
same,normalized growth,"S. cerevisiae deletion strains, locus YMR307W, strain GAS1, active compounds read low",0.961
same,normalized growth,"S. cerevisiae deletion strains, locus YNL067W, strain RPL9B, active compounds read low",1.02
same,normalized growth,"S. cerevisiae deletion strains, locus YNL128W, strain TEP1, active compounds read low",1.02
same,normalized growth,"S. cerevisiae deletion strains, locus YNL153C, strain GIM3, active compounds read low",1.02
same,normalized growth,"S. cerevisiae deletion strains, locus YNL233W, strain BNI4, active compounds read low",1.02
same,normalized growth,"S. cerevisiae deletion strains, locus YNL250W, strain rad50, active compounds read low",0.725 (active)
same,normalized growth,"S. cerevisiae deletion strains, locus YNL271C, strain bni1, active compounds read low",0.351 (active)
same,normalized growth,"S. cerevisiae deletion strains, locus YNL298W, strain CLA4, active compounds read low",0.725 (active)
same,normalized growth,"S. cerevisiae deletion strains, locus YNL307C, strain MCK1, active compounds read low",0.0671 (active)
same,normalized growth,"S. cerevisiae deletion strains, locus YNL322C, strain KRE1, active compounds read low",1.01
same,normalized growth,"S. cerevisiae deletion strains, locus YNR052C, strain pop2, active compounds read low",1
same,normalized growth,"S. cerevisiae deletion strains, locus YOL006C, strain TOP1, active compounds read low",0.948
same,normalized growth,"S. cerevisiae deletion strains, locus YOL147C, strain pex11, active compounds read low",0.838 (active)
same,normalized growth,"S. cerevisiae deletion strains, locus YOR061W, strain CKA2, active compounds read low",1
same,normalized growth,"S. cerevisiae deletion strains, locus YOR069W, strain VPS5, active compounds read low",1
same,normalized growth,"S. cerevisiae deletion strains, locus YOR136W, strain idh2, active compounds read low",0.104 (active)
same,normalized growth,"S. cerevisiae deletion strains, locus YOR144C, strain elg1, active compounds read low",0.997
same,normalized growth,"S. cerevisiae deletion strains, locus YOR184W, strain ser1, active compounds read low",0.0729 (active)
same,normalized growth,"S. cerevisiae deletion strains, locus YOR316C, strain cot1, active compounds read low",0.096 (active)
same,normalized growth,"S. cerevisiae deletion strains, locus YPL055C, strain LGE1, active compounds read low",1.02
same,normalized growth,"S. cerevisiae deletion strains, locus YPL241C, strain CIN2, active compounds read low",1.01
same,normalized growth,"S. cerevisiae deletion strains, locus YPR119W, strain clb2, active compounds read low",0.169 (active)
same,normalized growth,"S. cerevisiae deletion strains, locus YPR141C, strain kar3, active compounds read low",1.01
same,normalized growth,"S. cerevisiae deletion strains, locus YPR163C, strain tif3, active compounds read low",0.0751 (active)
same,normalized growth,"S. cerevisiae deletion strains, locus YPR167C, strain met16, active compounds read low",0.0964 (active)
same,normalized growth,"S. cerevisiae deletion strains, strain wtn01, active compounds read low",0.0632 (active)
same,normalized growth,"S. cerevisiae strains, strain wild type, active compounds read low",1.01

# Source: PubChem BioAssay AID1159580 (chemical genetic matrix, 2015)
